Measurements reported in PubChem BioAssay AID463173 (ICCB-Longwood Screening Facility, Harvard Medical School, 2010).
The whole screen tested about 52,000 compounds, of which about 4,300 (8.3%) were called active. The full list was thinned out, with actives kept by preference. Values without a mark were called inactive. No stated cut-off is given here; in the data, active means survival mostly below about 52% (no sharp cut-off); inactive means mostly above about 56%.

These compounds were tested on DeltatarO mutant (assay: S. aureus survival, RN4220 and DeltatarO strains – OD600, teichoic acid synthesis inhibitors, primary screen (AID 463173)). Conditions: S. aureus RN4220 wild type/DeltatarO growth, OD600, 18 h, active compounds read low, screened at 18.75 µg/mL (by protocol).
`Cc1ccccc1CNC(=O)c1cc2cc(S(=O)(=O)N3CCCCC3)ccc2n1C` showed a survival of 102%. With `COc1cccc(NC(=O)c2oc3ccccc3c2C)c1` the survival was 106%. Compound `Cc1cc(C)cc(OCCCn2c(CCNC(=O)C3CCCCC3)nc3ccccc32)c1` has a survival of 35%. For `Cc1ccc(-c2nc(SCc3ccc(Br)cc3)n3[nH]c(=O)cc3n2)cc1`, the survival was 37% (active). In the case of `Cc1ccc2c(c1)N(C(=O)CCC(=O)Nc1ccc(F)cc1F)CC(C)O2` (stereo not drawn), the survival is reported as 56%. `O=C(Cc1cccs1)NC1CC(=O)N(c2ccc(F)cc2)C1` (stereo not drawn) gave a survival of 99%. In the case of `COc1ccc(CCC(=O)NCc2ccc3c(c2)CCN3C(=O)c2ccc(C)cc2)cc1`, the survival is reported as 75%. With `COc1ccc(-c2cc(C(F)(F)F)n3nc(C(=O)Nc4cc(Cl)cc(Cl)c4)cc3n2)cc1` the survival was 86%. Work on `COC(=O)C1=NNC2(c3ccc(C)cc3)C(=O)N(c3ccc(C)cc3)C(=O)C12` (stereo not drawn) yielded a survival of 107%. `CCCc1nnc(NC(=O)c2nc(SCC)ncc2Cl)s1` showed a survival of 76%. Compound `COC(=O)c1c(C)sc(-c2c(-c3cccc(Cl)c3)[nH]c3c2c(=O)[nH]c(=O)n3C)c1O` has a survival of 113%. For `O=C(c1ccc(Cl)cc1)N1CCC(c2ccncc2)CC1`, the survival was 87%. `O=C(Oc1ccccc1)c1ccc(F)cc1` was tested, and the survival was 74%. Work on `COc1ccc(NC(=O)CSc2oc(-c3cccs3)nc2S(=O)(=O)c2ccc(Br)cc2)c(OC)c1` yielded a survival of 57%. With `Cc1ccn2c(Nc3c(C)cccc3C)c(-c3ccc(Cl)s3)nc2c1` the survival was 37% (active). With `Cc1cc(C)c2oc(C(=O)Nc3c(C(=O)Nc4ccccc4)oc4ccccc34)cc(=O)c2c1` the survival was 51% (active). Compound `COc1ccc(CNC(=O)c2ccc(CN3C(=O)C(C)=C(c4ccc(C)cc4)S3(=O)=O)cc2)cc1` has a survival of 89%. `COc1ccc(N2CCN(CC(O)COc3ccc(C)cc3C)CC2)cc1` (stereo not drawn) was tested, and the survival was 98%. With `Cn1nnnc1SCCCNCc1ccccc1OCc1ccc(Cl)cc1` the survival was 66%. `COc1ccc(C(=O)/C=C\Nc2ccc(S(=O)(=O)N=C(N)N)cc2)cc1OC` gave a survival of 76%. `O=S1(=O)CCC(N2C(=S)SC3CS(=O)(=O)CC32)C1` (stereo not drawn) showed a survival of 96%. `Cc1cccc(OCC(=O)Nc2ccc(-c3nc4ccccc4o3)cc2)c1C` was tested, and the survival was 52% (active). With `Cc1ccc2nc(Cl)c3cc(C(=O)N4CCCC(C)C4)sc3c2c1` (stereo not drawn) the survival was -7% (active). For `CCOC(=O)c1c(NC(=O)c2cc(-c3ccc(Br)cc3)on2)sc(C)c1C`, the survival was 166%. `O=C(CCS(=O)(=O)c1cc(Br)cc2c1N(C(=O)C1CC1)CC2)N1CCN(c2ccccc2)CC1` was tested, and the survival was 91%. In the case of `Cc1cccc(NC(=O)Cn2c(=O)sc3ccccc32)c1`, the survival is reported as 109%. `COc1ccc(CCNS(=O)(=O)c2c(C)nc3sccn3c2=O)cc1OC` showed a survival of 64%. `CCCCNCc1cccn1-c1sc2c(c1C#N)CCCC2` showed a survival of 109%. `N#CC(C#N)=CC1=C(N2CCCC2)CCCC1` was tested, and the survival was 89%. For `COc1ccc(OC)c(NC(=O)c2ccc3c(SCC(=O)O)c4c(nc3c2)CCCC4)c1`, the survival was 64%. `CCC(=O)N1CCc2cc(CNC(=O)Nc3cc(C)ccc3C)ccc21` showed a survival of 84%. `O=C(NCCc1ccccc1)c1ccc2c(c1)N(Cc1ccccc1)C(=O)c1ccccc1S2=O` (stereo not drawn) was tested, and the survival was 70%. For `O=c1c2ccccc2n(Cc2cccc(Cl)c2)c(=O)n1Cc1ccccc1`, the survival was 124%. `CCCn1c(NCc2ccc(N(CC)CC)cc2)nc2ccccc21` was tested, and the survival was 29% (active). Compound `CN(C)c1ccc(-c2nc3cnccn3c2Nc2cccc(C(F)(F)F)c2)cc1` has a survival of 83%. Compound `CN(C)c1ccc(C(=O)Nc2c(C(=O)NC(C)(C)C)oc3ccccc23)cc1` has a survival of 57%. Work on `CC(=O)c1ccc(N2CCN(c3ncnc4c3c(-c3ccccc3)cn4-c3ccc(Cl)cc3)CC2)cc1` yielded a survival of 91%. With `CC(=O)c1ccc(NC(=O)COc2ccccc2-c2nc(C(C)C)no2)cc1` the survival was 55% (active). In the case of `CC1(C)CC(=O)C=C(NCC2CCNCC2)C1`, the survival is reported as 95%. For `CCOC(=O)c1cc2c(=O)n3ccccc3nc2n(Cc2ccco2)c1=NC(=O)c1cccc(F)c1`, the survival was 17% (active). With `O=C(CSc1nccn1Cc1ccc(Cl)cc1)NC1CCCC1` the survival was 83%. In the case of `CCOC(=O)c1ccc(N2C(=O)c3n[nH]c(-c4ccco4)c3C2c2ccc(O)cc2)cc1` (stereo not drawn), the survival is reported as 40%. Work on `O=C(c1ccc2c(Cl)c3c(nc2c1)CCCC3)N1CCN(c2ccc(Cl)cc2)CC1` yielded a survival of 92%. With `CCOc1ccccc1N(CC)C(=O)Cn1ncc2c1-c1ccccc1OC2` the survival was 62%. Compound `Cc1ccc2c(=O)cc(C(=O)Nc3nnc(CC(C)C)s3)oc2c1C` has a survival of 61%. For `COc1ccc(CNC(=O)C(CC(C)C)NS(=O)(=O)c2ccc3c(c2)CCN3C(C)=O)cc1` (stereo not drawn), the survival was 92%. In the case of `CCOC(=O)c1cccnc1SCC(=O)Nc1ccc(C)cc1C`, the survival is reported as 79%. Work on `Cc1sc2ncn(CC(=O)Nc3ccc(C(C)C)cc3)c(=O)c2c1S(=O)(=O)N1CCN(c2ncccn2)CC1` yielded a survival of 59%. With `CC(=O)c1cccc(Nc2ncnc3c2cnn3-c2cccc(Cl)c2)c1` the survival was 102%. `Cc1sc(-n2cccc2)c(C(C)NC(=O)Nc2ccccc2Cl)c1C` (stereo not drawn) was tested, and the survival was 61%. With `CCCCCCOc1ccc(/C=C/C(=O)Nc2sc3c(c2C(=O)OC)CCC3)cc1OC` the survival was 69%. With `Cc1ccc(CNC(=O)Cn2ncc3c([nH]c4ccc(C)cc43)c2=O)cc1` the survival was 88%. In the case of `COc1ccc(Br)c2c1-c1nc(NC(=O)c3ccccc3F)sc1C2`, the survival is reported as 69%. `CCOc1ccc(-n2nc(CO)c(C(=O)NCc3cccs3)n2)cc1` was tested, and the survival was 40% (active). With `Cc1ccc(NC(=O)C(Cc2c[nH]c3ccccc23)NC(=O)OC(C)(C)C)c(C)c1` (stereo not drawn) the survival was 27% (active). Compound `CCN1C(=O)/C(=C2\C=Cc3ccccc3N2CC)SC1=S` has a survival of 77%. Work on `Cc1nc2nc(SCC(=O)NC(C)c3ccccc3)nn2c(C)c1Cc1c(F)cccc1Cl` (stereo not drawn) yielded a survival of 68%. `COc1cccc(OCCCn2c(-c3ccc(Cl)cc3)nc3ccccc3c2=O)c1` showed a survival of 61%. `CCOC(=O)c1ccc(Nc2nc3ccc(C(=O)c4ccccc4)cc3n3c(C)nnc23)cc1` showed a survival of 109%. For `COc1ccc(CCN2C(=O)c3[nH]nc(-c4ccccc4O)c3C2c2ccc(O)c(OC)c2)cc1` (stereo not drawn), the survival was 30% (active). `CCCn1c(CCCNC(=O)c2ccccc2OC)nc2ccccc21` gave a survival of 111%. For `CCC(C)NC(=O)c1ccccc1NC(=O)CN1C(=O)c2cccc3cccc1c23` (stereo not drawn), the survival was 50%. `Cc1csc2nc(COc3cccc(NC(=O)c4ccccc4F)c3)cc(=O)n12` gave a survival of 123%. For `CN(C)c1ccc(Nc2ncnc3sc4c(c23)CCCC4)cc1`, the survival was 106%. With `OC1COCc2nc3ccccc3n2C1` (stereo not drawn) the survival was 57% (active). For `Cc1cc2ccccc2n1-c1ccc(C(=O)N2CCC(C(=O)NCc3ccc(F)cc3)CC2)s1`, the survival was 6% (active). In the case of `COc1cc(C(CC(=O)Nc2ncccc2C)N2Cc3ccccc3C2=O)cc(OC)c1OC` (stereo not drawn), the survival is reported as 79%. With `O=C1C2=C(Nc3ccccc3SC2c2ccccc2C(F)(F)F)c2ccccc21` (stereo not drawn) the survival was 24% (active). With `Cc1cc(C)c2c(=O)cc(C(=O)Nc3c(C)n(C)n(-c4ccccc4)c3=O)oc2c1` the survival was 65%. `COc1ccc(CCNC(=O)CSC2=Nc3ccccc3C3=NC(CCC(=O)NCc4ccccc4)C(=O)N23)cc1OC` (stereo not drawn) gave a survival of 107%. `Cc1ccc2cc3cc(C(=O)N4CCN(c5ccccc5)CC4)oc3nc2c1` was tested, and the survival was 61%. `COc1ccc(OC)c(CNC(=O)Cc2ccc(NC(=O)N3CCCCc4ccccc43)cc2)c1` was tested, and the survival was 99%. With `CCCCN(CCCC)S(=O)(=O)c1ccc2oc(C(=O)NCc3ccccc3)c(C)c2c1` the survival was 99%. Work on `Cc1ccc(NC(=O)C(=O)NCCc2sc(-c3ccc(Cl)cc3)nc2C)cc1C` yielded a survival of 104%. Work on `COc1cc(C(=O)n2nc(C)c(Sc3ccc(Cl)cc3)c2C)cc(OC)c1OC` yielded a survival of 57%. `CCOc1ccc2c(c1)c(=O)c(S(=O)(=O)c1ccccc1)cn2CC(=O)Nc1ccccc1OC` showed a survival of 70%. With `O=C(c1ccco1)c1cn(CCOc2ccc(Cl)cc2)c2ccccc12` the survival was 78%. `Cc1cccc(C)c1Nc1nc2ccccc2nc1NS(=O)(=O)c1ccccc1` showed a survival of 79%. `COc1cc(C(=O)NCCOc2ccc(C)c(C)c2)cc(OC)c1OC` was tested, and the survival was 98%. In the case of `Cc1cc(C)cc(Nc2ncnc3sc4c(c23)CCCC4)c1`, the survival is reported as 0% (active). Compound `CN(C)c1ccc(C(CNC(=O)c2ccccc2)N2CCc3ccccc32)cc1` (stereo not drawn) has a survival of 115%. `Cc1nnc(NC(=O)c2nc(SCc3ccccc3F)ncc2Cl)s1` gave a survival of 90%. `Cc1oc(-c2ccccc2F)nc1CSCC(=O)NCCc1ccccc1` showed a survival of 94%. For `Clc1ccc(-c2noc3ncnc(NC4CCCCC4)c23)cc1`, the survival was 21% (active). With `CCCCN(C)CC(O)Cn1cc(/C=C/C(=O)c2ccc(C)cc2)c2ccccc21` (stereo not drawn) the survival was 6% (active). With `CCN(CC)S(=O)(=O)c1ccc2c(c1)N(CC(=O)NCCCN1CCN(c3ccccc3F)CC1)C(=O)CO2` the survival was 77%. For `COc1cc2c(C(=O)N(C)c3cc(Cl)ccc3OC)cn(CC(C)C)c(=O)c2cc1OC`, the survival was 48% (active). With `Fc1ccc(Cn2c(-c3cccc(Br)c3)nc3ccccc32)cc1` the survival was 109%. `Cc1csc2nc(COc3ccc(NC(=O)C(C)C)cc3)cc(=O)n12` showed a survival of 98%. With `COc1ccc(CNC(=O)c2cccn2-c2nnc(N3CCCCC3)s2)c(OC)c1` the survival was 0% (active). Compound `CC(C)c1ccc(NS(=O)(=O)c2ccc3nc(-c4ccccc4)[nH]c3c2)cc1` has a survival of 67%. `COc1cccc(NC(=O)Cn2cc(S(=O)(=O)Cc3ccccc3F)c3ccccc32)c1` showed a survival of 78%. In the case of `CCOc1ccccc1NC(=O)CCNS(=O)(=O)c1cccc2nonc12`, the survival is reported as 45% (active).
